Bioassay records as filed in PubChem.
This is a sample that favours compounds with a hit; in the whole collection about 2.3% have one here.
697 NFkB inh = inhibitors of the PMA/ionomycin-induced NF-kB reporter in 697 B cells | 697 B-cell NF-kB luciferase reporter, 16 h | inhibition, % at 4 µM | 0.33% of 330,000 active | AID 435022; in the data active means inhibition above about 35%
Shn3 3UTR inh = inhibitors of Schnurri-3 3'UTR reporter in osteoblasts; inhibition, % at 12.5 µM; 0.52% of 360,000 active; Clone20 osteoblast Shn3 3'UTR firefly luciferase, 24 h;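 active means mean inhibition of at least 75% with every replicate also reaching 75%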
H9c2 TAG inh = triacylglycerol accumulation inhibition. H9c2 cells, Nile Red lipid (TAG) fluorescence; cells loaded with 200 µM oleic acid. inhibition, % at 12.5 µM. 0.66% of 230,000 active;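 active means pattern-corrected inhibition of lipid staining of at least 50% with the nuclear-stain viability signal not falling by more than 50%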
Gli-Sufu block = blocks Gli-Sufu signaling in a luciferase reporter. inhibition, % at 5 µM. 0.74% of 340,000 active. Sufu-KO-LIGHT fibroblasts, Gli luciferase reporter luminescence;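 active means inhibition above about 55%, limit read from the data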
Jurkat NFkB inh = lowers PMA/ionomycin-induced NF-kB signal in Jurkat cells; PMA/ionomycin-induced NF-kB luciferase reporter, luminescence; inhibition, % at 4 µM; 0.53% of 330,000 active; in the data active means inhibition above about 50%
aSyn 5UTR inh = 5' untranslated region of α-synuclein, MLPCN primary screen; inhibition, % (tested at 7.5 µM); AID 1813; 0.82% of 300,000 active; alpha-synuclein 5'UTR reporter, inhibitor activity; in the data active means inhibition above about 60%;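 further: H4 neuroglioblastoma cells stably carrying SNCA 5'UTR luciferase fusion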
Large screens that a line does not name were inactive.

CC(=O)Nc1cccc(-c2cn3ccc(C)cc3n2)c1	none (no result: H9c2 TAG inh)
CO/N=C(\Cn1ncc(NC2CCCCC2)c(Br)c1=O)c1ccc(Cl)cc1	Shn3 3UTR inh 87.6
COC(=O)C1C=CC(OC2OC(COC(C)=O)C(OC(C)=O)C(OC(C)=O)C2OC(C)=O)n2c(=O)n(-c3ccccc3)c(=O)n21 (stereo not drawn)	Shn3 3UTR inh 97 (no result: 697 NFkB inh, Jurkat NFkB inh, aSyn 5UTR inh)
Cc1ccc(S(=O)(=O)N(C)C)cc1NC(=S)NC(=O)C12CC3CC(CC(C3)C1)C2	Gli-Sufu block 66.4 (no result: H9c2 TAG inh)
O=C(Nc1nc2ccccc2n1CCN1CCOCC1)c1cn(-c2ccccc2)nc1-c1ccccc1	aSyn 5UTR inh 82.8 (no result: H9c2 TAG inh)
COc1cc(/C=C(/C#N)c2nc3ccccc3[nH]2)ccc1OCC(=O)Nc1ccccc1C(C)C	aSyn 5UTR inh 103.5 (no result: H9c2 TAG inh)
Cc1c(/C=N/Nc2nc3ccccc3[nH]2)c2ccccc2n1C	H9c2 TAG inh 61.9
CSc1nnc(-c2ccco2)n1-c1ccccc1	Shn3 3UTR inh 89
CCC(=O)NCCc1nc2ccccc2n1CC(=O)c1ccccc1	none
Cc1ccc(NC(=O)c2ccccc2)cc1	none
OC1(c2ccc(Cl)cc2)CCN(Cc2cn[nH]c2-c2ccccc2)CC1	aSyn 5UTR inh 69.8 (no result: Shn3 3UTR inh)
Clc1ccc(OCc2nn3c(-c4ccco4)nnc3s2)c(Cl)c1	none
O=C(O)c1ccc(N/N=C/c2ccc(-c3ccccc3)cc2)cc1	none (no result: 697 NFkB inh, Jurkat NFkB inh)
CCCCCCCCCC[N+](C)(C)CC/C=C1/c2ccccc2Sc2ccc(Cl)cc21	Shn3 3UTR inh 87 (no result: H9c2 TAG inh)
COc1ccc(NCc2nnc(SCC(=O)c3ccc(OC)cc3)o2)cc1	none (no result: H9c2 TAG inh)
O=C(Nc1ccc(N2CCN(C(=O)c3ccc(Cl)cc3)CC2)cc1)c1ccc([N+](=O)[O-])o1	Shn3 3UTR inh 97.9, aSyn 5UTR inh 119.6 (no result: 697 NFkB inh, Jurkat NFkB inh)
C/C(=N\NC(=O)c1nnn(-c2nonc2N)c1CN1CCc2ccccc21)c1ccccc1O	Shn3 3UTR inh inconclusive, aSyn 5UTR inh 75 (no result: H9c2 TAG inh)
O=C1/C(=C/c2ccccc2)CN(C(=O)CCN2CCOCC2)C/C1=C\c1ccccc1	none (no result: 697 NFkB inh, Jurkat NFkB inh, aSyn 5UTR inh)
O=C(Nc1ncc([N+](=O)[O-])s1)c1ccc2c(c1)OCO2	aSyn 5UTR inh 102.6 (no result: H9c2 TAG inh)
O=C(Nc1ccc(Cl)cc1)/C(=C/c1cccc(O)c1)c1nc2ccccc2s1	Shn3 3UTR inh 93
O=[N+]([O-])c1ccc(N=NN(CCO)CCO)cc1	none (no result: H9c2 TAG inh)
Cn1ncc2c(N3CCN(c4ccccc4F)CC3)ncnc21	none (no result: H9c2 TAG inh)
COc1cc(C(=O)c2cocc2C(=O)c2ccc3c(c2)OCO3)cc(OC)c1OC	aSyn 5UTR inh 67 (no result: 697 NFkB inh, H9c2 TAG inh, Jurkat NFkB inh)
CCCCCc1cc(=O)oc2c(C(CCN3CCCC(C)C3)c3cc(OC)c(OC)c(OC)c3)c(OC)cc(OC)c12 (stereo not drawn)	none
CSc1cccc(NC(=S)N(CCCN2CCCC2)Cc2cccn2Cc2ccc(Cl)cc2)c1	H9c2 TAG inh 57.3
CCN1/C(=C/c2sc(-c3ccccc3C)c[n+]2C)Sc2ccccc21	Shn3 3UTR inh 90, Gli-Sufu block 90, aSyn 5UTR inh 94 (no result: 697 NFkB inh, Jurkat NFkB inh)
S=C(NCc1ccccc1)Nc1cccc2cnccc12	Gli-Sufu block 64.5 (no result: H9c2 TAG inh)
Cc1ccc(NC(=O)C(=Cc2ccc(C(=O)O)cc2)C(=O)Nc2ccc(C)cc2C)c(C)c1	Shn3 3UTR inh inconclusive, H9c2 TAG inh 55.8
CCOC(=O)Cn1c(-c2ccccn2)nc2ccccc21	none (no result: H9c2 TAG inh)
CCOC(=O)C(C)/C(C)=N/NC(=O)c1cc2ccccc2cc1O (stereo not drawn)	aSyn 5UTR inh 62
Cc1ccc(NN2C(=O)C=C(c3ccc(Cl)cc3)C2=O)cc1	Shn3 3UTR inh 99
OCCN(CCO)CC(O)COc1ccc(C23CC4CC(CC(C4)C2)C3)cc1 (stereo not drawn)	aSyn 5UTR inh 76 (no result: 697 NFkB inh, H9c2 TAG inh, Jurkat NFkB inh)
O=C(NCCc1csc(-c2ccccc2)n1)c1c(F)cccc1F	none
Brc1ccc(N/N=C(/N=Nc2nn[nH]n2)c2ccccc2)cc1	aSyn 5UTR inh 97
O=C(NCCS(=O)(=O)N1CCN(c2ccc(F)cc2)CC1)c1ccc(Br)o1	aSyn 5UTR inh 127.2 (no result: H9c2 TAG inh)
CCn1c(C)nc2cc(C(=O)NNS(=O)(=O)c3ccccc3F)ccc21	none (no result: H9c2 TAG inh)
COc1nc(N(C)C)nc(N(OC)S(=O)(=O)c2ccccc2Cl)n1	none
N/C(=N\OC(=O)c1ccc(Cl)cc1Cl)c1cccnc1	none (no result: H9c2 TAG inh)
Cc1ccc(S(=O)(=O)Nc2cccc3cccnc23)c([N+](=O)[O-])c1	Gli-Sufu block 61, aSyn 5UTR inh 71
CC(C)C[C@H](N)c1nnc(SCC(=O)Nc2ccc(Br)cc2)o1	none (no result: H9c2 TAG inh)
O=[N+]([O-])c1ccc(NN=Cc2ccccc2O)nc1	none (no result: 697 NFkB inh, Jurkat NFkB inh, aSyn 5UTR inh)
Cn1nnnc1SC1CC(=O)N(c2ccccc2)C1=O (stereo not drawn)	none
CCOc1cc(/C=N\NC(N)=O)cc(Br)c1OC(C)C	aSyn 5UTR inh 62 (no result: H9c2 TAG inh)
CC(C)NC(=O)c1ccc2c(=O)n(C3CCCC3)c(=S)[nH]c2c1	none
CCCCCOc1ccc(Br)cc1CSC(=N)N	Shn3 3UTR inh 89, Gli-Sufu block 66 (no result: 697 NFkB inh, H9c2 TAG inh, Jurkat NFkB inh)
O=C(COC(=O)c1cc(S(=O)(=O)N2CCOCC2)ccc1O)Nc1cc(S(=O)(=O)N2CCCC2)ccc1Cl	none
Cc1ccc(-n2ncc(Br)c(Br)c2=O)cc1	Shn3 3UTR inh 95.6, H9c2 TAG inh 66.1 (no result: 697 NFkB inh, Jurkat NFkB inh)
COc1ccc(NC(=O)CCc2nc3ccccc3s2)c(OC)c1	none
COC(=O)c1cc2c(-c3ccccc3)cc3ccccn3c-2c1C(=O)OC	none (no result: H9c2 TAG inh)
Cc1ccc(NC(=O)c2nc(S(=O)(=O)Cc3ccccc3)ncc2Cl)cc1	Shn3 3UTR inh 95 (no result: H9c2 TAG inh)
Cc1ccc(N/C(N)=N/c2nc(C)cc(C)n2)cc1	none (no result: H9c2 TAG inh)
NC(=O)c1cc(N2C(=O)C=CC2=O)ccc1Cl	Shn3 3UTR inh 94.4 (no result: H9c2 TAG inh)
Cc1cc(C)c(S(=O)(=O)/N=C2/C=C(Sc3ncn[nH]3)C(=O)c3ccccc32)cc1C	Shn3 3UTR inh 94 (no result: 697 NFkB inh, H9c2 TAG inh, Jurkat NFkB inh, aSyn 5UTR inh)
O=C(O)c1ccc(NC2=C(Cl)C(=O)c3ccccc3C2=O)cc1	Shn3 3UTR inh 95
CCCc1ccc(-c2ccc(F)c(N)c2)nc1	aSyn 5UTR inh 99 (no result: H9c2 TAG inh)
CCCCCCCCNC(CO)(CO)CO	none
CN1CCC(=C2c3ccccc3C=Cc3ccccc32)CC1	none
COc1ccccc1S(=O)(=O)Cc1ccc(C(=O)NCc2cccnc2)o1	none
O=C(NC1CCCc2c1cnn2-c1cc(F)cc(F)c1)c1ccncc1 (stereo not drawn)	none (no result: H9c2 TAG inh)
O=C(N/N=C/c1sc(N2CCOCC2)nc1-c1ccccc1)c1ccccc1O	none (no result: H9c2 TAG inh)
O=C(Nc1cccc(S(=O)(=O)N2CCCCC2)c1)C1CC(=O)N(Cc2ccccc2)C1 (stereo not drawn)	none (no result: aSyn 5UTR inh)
CCc1ccc(C(=O)Nc2ccc(OC)c(S(=O)(=O)N3CCOCC3)c2)cc1	none
